Bioassay records (PubChem BioAssay)
Hits are enriched below; roughly 6% of the tested compounds scored in any of these assays.
VDR inh = Inhibitors of the vitamin D receptor (VDR): qHTS | hit rate 0.93% among 400,000 | Vitamin D3 receptor (Homo sapiens), P11473 | VDR-SRC2-3 peptide fluorescence polarization, 2 h | Potency, µM, for the others: max response, negative = inhibition, most hits filed as inhibitors
Target sequence (P11473 whole entry, looked up): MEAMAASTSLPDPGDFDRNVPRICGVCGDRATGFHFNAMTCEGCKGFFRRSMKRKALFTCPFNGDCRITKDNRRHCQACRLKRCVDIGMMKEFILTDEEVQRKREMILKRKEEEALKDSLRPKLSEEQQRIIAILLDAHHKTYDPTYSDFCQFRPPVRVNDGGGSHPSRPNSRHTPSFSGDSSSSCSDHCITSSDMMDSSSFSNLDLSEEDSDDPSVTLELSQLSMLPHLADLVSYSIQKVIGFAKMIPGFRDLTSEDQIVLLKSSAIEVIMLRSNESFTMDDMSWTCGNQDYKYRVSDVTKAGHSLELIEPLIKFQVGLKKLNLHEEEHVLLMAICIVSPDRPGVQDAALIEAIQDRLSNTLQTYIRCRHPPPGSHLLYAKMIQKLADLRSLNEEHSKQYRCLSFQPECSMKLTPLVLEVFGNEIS
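Two reagent solutions held at 4 deg C in the dark were dispensed, compounds pinned at 23 nl, and the mixture incubated 2 h at room temperature. Read-out: fluorescence polarization of VDR–SRC2-3 peptide binding.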
Sfp PPTase inh = qHTS Assay for Inhibitors of Bacillus subtilis Sfp phosphopantetheinyl transferase (PPTase) | 4'-phosphopantetheinyl transferase ffp (Bacillus subtilis), Q9F4F7 | Biochemical Sfp PPTase activity, qHTS | Potency, µM, for inactives: largest response in the series, negative = inhibition, most hits filed as inhibitors | hit rate 3.5% among 310,000;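 further: the enzyme is Sfp with the accession as filed and its product quenches rhodamine fluorescence; 0% = enzyme reaction without inhibitor and -100% = no enzyme wells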
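With Hepes-Na pH 7.6 buffer containing 10 mM MgCl2, Sfp (15 nM) modified BHQ-2-YbbR (12.5 uM) using rhodamine-CoA (5 uM). Two reads 30 minutes apart at 525/598 nm yielded each well's rate.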
Tau fluor cs = Counterscreen qHTS for Inhibitors of Tau Fibril Formation, Fluorescence Polarization. tau K18 P301L Alexa594 fluorescence, heparin fibrillization. Potency, µM (titrated, usually from 57.7 µM), inactives show at the top dose activity change, negative = decrease. hit rate 0.93% among 280,000; further: nearly all actives have a fitted effect of over 55% in size
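Human K18 P301L tau (15 uM unlabeled plus 0.24 uM Alexa 594-labeled, final) in 100 mM sodium acetate pH 7 was mixed with compound and 20 uM heparin and incubated 6 hr at 37 C.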
Tau ThT inhib = qHTS for Inhibitors of Tau Fibril Formation, Thioflavin T Binding; Microtubule-associated protein tau (Homo sapiens), P10636; hit rate 2.1% among 270,000; Potency, µM (top dose mostly 57.4 µM), for the others: at the highest dose activity, negative = inhibition, hits mostly inhibitors; recombinant tau K18 P301L (four-repeat tau fragment), heparin-induced fibrillization, ThT fluorescence; further: nearly all actives have a fitted effect of over 55% in size
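Heparin-induced (20 uM) aggregation of recombinant human K18 P301L tau, 15 uM unlabeled with 0.24 uM labeled, pH 7 acetate buffer, 6 hr at 37 C with compound. Fibrils quantified by 30 uM ThT fluorescence after 1 hr ambient incubation.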
PLK1 PBD inh = qHTS for Inhibitors of PLK1-PDB (polo-like kinase 1 - polo-box domain): Primary Screen. hit rate 2.8% among 360,000. Serine/threonine-protein kinase PLK1 (Homo sapiens), P53350. Potency, µM, for the others: max response, negative = inhibition, hits mostly inhibitors. Plk1 PBD binding of FITC phosphopeptide, fluorescence polarization; further: series mostly up to about 57 µM; nearly all actives have a fitted effect of over 65% in size
Tau FP inhib = qHTS for Inhibitors of Tau Fibril Formation, Fluorescence Polarization; Microtubule-associated protein tau (Homo sapiens), P10636; AID 1468, 2008; hit rate 0.39% among 280,000; Potency, µM (series often up to 57.7 µM), for inactives: at the highest dose activity, negative = inhibition, most hits filed as inhibitors; K18 P301L tau heparin fibrillization, Alexa594 FP, 6 h; further: nearly all actives have a fitted effect of over 55% in size
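Read-out: fluorescence polarization of Alexa 594-labeled tau (0.24 uM), 555 nm excitation, 632 nm emission. Mixtures held 15 uM unlabeled K18 P301L, compound and 20 uM heparin, pH 7 acetate buffer, incubated 6 hr at 37 C.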
The depositor's hits bear a star; ? = inconclusive; . = not tested or not shown; [ ] = another dose, or the depositor's remark. The call rests on the fitted dose curve; in most records, active means well fitted curve in the direction sought with a large enough effect; inconclusive means small, poorly fitted or top-dose-only effect, or another doubt; inactive means no such curve, though single readings can be large; an effect the other way counts as inactive or inconclusive. Unless noted, on the % scale 0 is the no-effect control and ±100 the full control effect; potency means the concentration at half of the fitted maximal effect.

SMILES | VDR inh | Sfp PPTase inh | Tau fluor cs | Tau ThT inhib | PLK1 PBD inh | Tau FP inhib
Cc1cc(C)c(NC(=O)Cn2nnc(-c3nc(-c4ccccc4)no3)c2N)c(C)c1 | 11% | . | 17% | 22% | . | 1%
CC1CCC2C(=O)N3C(CCC(C)[C@@H]3c3ccc(-c4ccco4)cc3)C(=O)N2C1c1cccc(N2CCCC2=O)c1 (stereo not given in full) | . | ? | 3%[11.6 µM] | 8%[11.5 µM] | . | 4%[11.6 µM]
COc1ccc(C=C2NC(=S)NC2=O)cc1 | -20% | . | . | . | -25% | .
CN(C)c1ccc(/C=C(/C(=O)c2ccc(Cl)cc2Cl)n2cncn2)cc1 | 1% | -21% | -22% | ? | 47% | -1%
Cc1ccc2c(c1)Sc1c(ccc3ccccc13)N2 | -18% | -13% | 14µM*[quencher] | 3.2µM* | ? | 0%
COc1ccc(NC(=S)N2CCC(N(C)CC3CCCO3)CC2)cc1Cl (stereo not given) | -15% | 40µM* | -8% | -6% | ? | 2%
CC(C)c1ccccc1NC(=O)COC(=O)Cc1cccc(C(F)(F)F)c1 | ? | 7% | -15% | -6% | 27µM* | -2%
Cc1ccc(Cl)cc1-n1ncc2c(Nc3ccc4c(c3)OCCO4)ncnc21 | 11% | . | ? | -4% | . | 12%
Nc1nc(SCC(=O)Nc2ccc(Br)cc2Br)n[nH]1 | -8% | . | . | . | 1% | .
Cc1ccc(CN2CCC(CNS(=O)(=O)c3ccc(-c4ccc(=O)[nH]n4)s3)CC2)cc1 | ? | 5% | . | . | 30µM* | .
CCCOc1ccc(C2CC(=O)Nc3c2c(=O)n(C)c(=O)n3C)cc1OC (stereo not given) | -7% | . | 1% | -3% | . | 6%
Cc1ccc(-n2c(O)c(C=Nc3ccccc3-c3n[nH]c(=S)[nH]c3=O)c3ccccc3c2=O)c(C)c1 | -3% | 1% | -9% | ? | 27µM* | 2%
CCCC(=O)Nc1nc(C)c(-c2csc(Nc3ccc(Cl)cc3)n2)s1 | -17% | -10% | 14µM*[quencher] | 13µM* | -24% | 7%
CC(C)(C)NC(=O)C1C(c2ccccc2)=Nc2ccccc2N1C(=O)c1ccc(C(F)(F)F)cc1 (stereo not given) | . | . | . | . | -2% | .
NC(=O)c1csc(C2OC(CO)C(O)C2O)n1 (stereo not given) | . | . | . | . | -9% | .
COc1ccc2c(c1)C(=NNc1ccc(C(=O)O)cc1)c1cc(OC)ccc1-2 | -10% | -18% | . | . | ? | .
O=C1N=C(N2CCN(c3ccccc3)CC2)S/C1=C/c1cccs1 | 0% | -3% | -19% | ? | 0% | 7%
CCn1nnnc1NCc1ccc(SC)cc1 | -7% | 8% | . | . | -1% | .
CCC(C(=O)Nc1cc(C(F)(F)F)ccc1Cl)n1nc(C)c2sc3ccccc3c2c1=O (stereo not given) | -2% | . | -9% | ? | . | -11%
N[C@@H](Cc1cc(CP(=O)(O)O)cc(-c2ccccc2Cl)c1)C(=O)O | -19% | 8.9µM* | -3% | -4% | . | 1%
COC(=O)CCC(=O)OC1(C)C(=O)C=C2C=C(c3ccsc3)OC=C2C1=O (stereo not given) | -19% | 11% | -1% | -3% | ? | ?
COc1ccc(OC)c(NC(=O)Cn2c(=O)c3cccn3c3ccccc32)c1 | 0% | . | ? | ? | . | 3.2µM*
COc1ccc(CNC(=S)Nc2ccc3nc(N4CCN(C)CC4)cc(C)c3c2)cc1 | -10% | -4% | ? | ? | -2% | ?
Cc1ccc(C(c2nnnn2C2CCCC2)N2CCc3ccccc32)cc1 (stereo not given) | 12% | -6% | -27% | ? | -7% | 6%
CN(C)c1ccc(N=Cc2nc(-c3ccccc3)oc2O)cc1 | -5% | -2% | ? | 2.2µM* | 13µM* | -9%
C/C(=N\Nc1nc2ccccc2[nH]1)c1ccc2c(c1)OCCO2 | -2% | -14% | ? | 14µM* | -16% | 2%
COC(=O)C1=C(C)NC(=S)NC1c1ccc(-c2cc(Cl)ccc2Cl)o1 (stereo not given) | ? | 40µM* | -11% | -3% | -21% | -17%
O=C(O)c1cc(O)c2c(c1)[C@H]([C@H]1c3cc(C(=O)O)cc(O)c3C(=O)c3c(O[C@@H]4OC(CO)C(O)C(O)C4O)cccc31)c1cccc(O[C@@H]3OC(CO)C(O)C(O)C3O)c1C2=O (stereo not given in full) | 40µM* | 56µM* | ? | 22µM* | . | ?
